# Assay results published in PubChem BioAssay AID504444 (National Center for Advancing Translational Sciences (NCATS), 2011).
# The whole screen tested about 360,000 compounds, of which about 7,500 (2.1%) were called active. Roughly 20% stayed inconclusive and do not appear here. Shown is part of a subset that was picked to be rich in actives. A number with no mark means an inactive call. The call rests on the fitted dose curve; in most records, active means well fitted inhibition curve with a large enough effect; inconclusive means small, poorly fitted or top-dose-only effect, or effect the other way; inactive means flat fitted curve, though single readings scatter.
# Test: Nrf2 qHTS screen for inhibitors; further: nearly all actives have a fitted effect of over 60% in size
# Conditions: A549 ARE-Fluc reporter, luciferase luminescence, 18-24 h; series mostly up to 46 µM; activity change, negative = inhibition: at the top concentration
# How it was run: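 Concentration-response testing used A549 ARE_Fluc cells at 5000 cells/well. Following an 18-24 h compound incubation, viability was read by fluorescence (Ex 405/Em 525) and luciferase output by luminescence.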
# On the % scale 0 is the no-effect control and ±100 the full control effect; potency means the concentration at half of the fitted maximal effect.
SMILES,Potency,"activity change, negative = inhibition"
O=C(CCn1ccc2cc(S(=O)(=O)N3CCCC3)ccc21)NCc1cccc(Cl)c1,,-6.98%
CN(C)Cc1cn(-c2ccccc2)nc1-c1ccccc1,,-3.78%
CC(C)n1ncc2c(C(=O)NCc3ccccc3CN(C)C)cc(C3CC3)nc21,,-4.86%
Cc1ccc(CNC(=O)CSc2c3c(nc4cc(Cl)ccc24)CCCC3)cc1,,8.77%
O=C(COc1ccc(Cl)cc1)Nc1ccc(-c2nc3cc(Cl)ccc3o2)c(O)c1,,5.35%
COc1cccc(C(=O)Nc2ccc3oc(-c4ccc5ccccc5c4)nc3c2)c1,,-7.05%
COc1ccc(CCNc2nc(-c3ccc(Cl)cc3)cc(C(F)(F)F)n2)cc1OC,,-14.7% [at 9.27 µM]
COc1ccc(CNC(=O)C[C@H]2C[C@H](C(=O)N3CCOCC3)[C@@]3(CCC4CCCC4)c4[nH]c5ccc(Cl)cc5c4CCN3C2=O)cc1OC,13 µM (active),
CCOC(=O)N1CCN(C(=O)c2ccc(S(=O)(=O)Nc3cccc(C(F)(F)F)c3)cc2)CC1,18.4 µM (active),
Cc1ccc2nc(-c3ccc(O)cc3)c(Nc3ccc4c(c3)OCO4)n2c1,,8.81%
COC(=O)c1ccccc1NC(=O)c1cnn(-c2ccc(F)cc2)c1-n1cccc1,,29.2%
Cc1ccccc1NC(=O)c1cc(S(=O)(=O)Nc2cccc(C(=O)O)c2)ccc1Cl,,9.1%
O=[S+]([O-])(c1ccc(OC(F)(F)F)cc1)N1CCN([S+](=O)([O-])c2ccc3c(c2)OCCO3)CC1,,16.6%
CCOc1cc(N2CCOCC2)c(OCC)cc1NC(=O)COC(=O)[C@H](Cc1c[nH]c2ccccc12)NC(C)=O,,-12.5%
O=C(NCc1ccccc1CN1CCCC1)c1cccc(S(=O)(=O)Nc2ccc(F)cc2)c1,,1.66%
Cc1cccc(-c2nc(SCc3ccc(Br)cc3)n3[nH]c(=O)cc3n2)c1,,8.24%
O=C(NCCc1ccco1)c1ccc(OCc2cn3ccccc3n2)cc1,,23.3%
Cc1cc(C)cc(NS(=O)(=O)c2cc3c(cc2C)NC(=O)CO3)c1,,18.1%
Oc1ccc(Cl)cc1C1C=C(c2ccc3c(c2)OCO3)NC(c2c(F)cccc2Cl)N1 (stereo not given),,12.9%
C=CCC[C@@H](Cc1ccc(F)cc1)C(=O)OC[C@@H](C)NC(=O)[C@H](CC=C)CC(=O)N(CCO)Cc1ccccc1,,-20.4%

SMILES,Potency,"activity change, negative = inhibition"
COc1ccccc1N1CCN(S(=O)(=O)c2ccc(Cl)cc2)CC1,,-28.2%
CC(C)NC(=S)N1CCN(C(c2ccccc2)c2ccccc2)CC1,,13.5%
CCN1C(=O)/C(=C\N2CCN(c3cccc(Cl)c3)CC2)SC1=S,,14.6%
CCCN(C(=O)COC(=O)CNS(=O)(=O)c1ccc(NC(C)=O)cc1)C1CCS(=O)(=O)C1 (stereo not given),,12.7%
Cc1cccc(NS(=O)(=O)c2ccc(C)c(C(=O)NCc3cccnc3)c2)c1,,-31.3%
Cc1ccc(NC(=O)COC(=O)C2CC2)cc1S(=O)(=O)N1CCOCC1,,8.96%
COc1ccccc1CNC(=O)C1CCN(S(=O)(=O)c2ccc3c(c2)CC(C)N3C(=O)C2CC2)CC1 (stereo not given),,8.44%
CCN(CC)S(=O)(=O)c1ccc(N(C)Cc2ccc(C(F)(F)F)cc2)nc1,18.4 µM (active),
COc1ccc(CC(=O)Nc2ccc3c(c2)CCC3)cc1S(=O)(=O)N1CCOCC1,,-17%
Cc1cccc(NC(=S)N2CCC(C(=O)c3ccc(F)cc3)CC2)c1,,9.61%
CC(C)(C)OC(=O)C[C@H]1C/C=C\C[C@@H](CC(=O)N[C@H](CO)Cc2ccccc2)C(=O)NC[C@@H](c2ccccc2)OC1=O,,22.1%
CCCCCc1ccc(-c2cn(Cc3ccc4ccccc4c3)nn2)cc1,,8.41%
CC(=O)N1c2ccc(S(=O)(=O)N3CCC(C(=O)NC4CCCCC4C)CC3)cc2CC1C (stereo not given),,-27.4%
COc1cc(CN(CC2CCCO2)C(=O)c2ccccc2F)cc(OC)c1OC (stereo not given),,-4.81%
COc1ccc(NS(=O)(=O)c2cc(NC(=O)/C=C/c3cc(OC)c(OC)c(OC)c3)ccc2N2CCCCC2)cc1,,-12.4%
Cc1cc(C)c(SCCc2ccncc2)c(C)c1,16.4 µM (active),
COc1ccccc1CNC(=O)c1ccc(CS(=O)c2ccccc2Cl)o1 (stereo not given),,-25.7%
Cc1cn(COC/C=C/c2ccccc2)c(=O)[nH]c1=O,,0.354%
COc1ccc(S(=O)(=O)Nc2ccc3cn[nH]c3c2)cc1[N+](=O)[O-],,6.63%
COc1ccccc1N1CCN(C(=O)CN(Cc2ccc(Cl)cc2)S(C)(=O)=O)CC1,23.1 µM (active),

SMILES,Potency,"activity change, negative = inhibition"
N#Cc1ccc(C(=O)Nc2nc(-c3cccs3)c(C(=O)C(F)(F)F)s2)cc1,5.17 µM (active),
CC(C)OCCCNC(=O)c1cc(Sc2ccc(F)cc2)nc2ccccc12,,-13.6%
CC1CCCCN1CC(=O)N1CCCc2c1c(=O)oc1ccc(OCc3ccccc3)cc21 (stereo not given),,-15.1%
COc1cc(OC)c(OC)cc1/C=N/Nc1ncnc2c1[nH]c1ccc(C)cc12,,1.21%
CCOc1ccc2[nH]c3nc(SCC(=O)NC4CCCC4)nnc3c2c1,,3.92%
COc1cc(/C=C(\C#N)c2nc3ccccc3[nH]2)ccc1O,,5.25%
C=CCCC(=O)N1C[C@H]2CON(C)[C@H]2C[C@H]1c1cccc(Nc2ccccc2)c1,,6.32%
COc1ccc(/C=C/C(=O)OCC(=O)N2CCN(S(=O)(=O)c3ccc(C)cc3C)CC2)cc1OC,,0.413%
CC(=O)Nc1ccc(C(=O)CSc2nc3ccc(C)cc3[nH]2)cc1,,26.7%
OC(CN=c1sc2ccccc2n1CC(O)COc1ccccc1)COc1ccccc1 (stereo not given),23.1 µM (active),
COCCOC(=O)C1=C(C)NC(=O)NC1c1ccc(Cl)cc1 (stereo not given),,-1.05%
Cc1nc2ccc(NC(=O)c3cccc(S(=O)(=O)N4CCOCC4)c3)cc2s1,18.4 µM (active),
CCn1c2ccccc2c2cc(CN3CCN(Cc4cccc(Cl)c4)CC3)ccc21,,1.46%
O=C(N[C@H]1C/C=C\C(c2cccc(F)c2)N(Cc2ccccc2)C(=O)C1)OCC1c2ccccc2-c2ccccc21 (stereo not given in full),,11.2%
COCCCNC(=O)/C=C/c1ccc(OCc2c(F)cccc2Cl)cc1,,-21%
Cc1ccc(NC2=C(c3ccc(C(F)(F)F)cc3)C(=O)c3ccccc32)cc1F,,-20.5%
Cc1cc(-c2ccc(C)c(S(=O)(=O)NC(C)Cc3ccco3)c2)on1 (stereo not given),18.4 µM (active),
O=C(Nc1cccc(Cl)c1N1CCOCC1)c1ccc2c(c1)OCCO2,23.1 µM (active),
Cc1ccc(Nc2c(-c3ccc(Cl)cc3)nc3sccn23)c(C)c1,,11.2%
CC1C(C)N(C(=O)CCl)c2ccccc2N1C(=O)CCl (stereo not given),18.4 µM (active),
